Source: PubChem BioAssay
Inconclusive results are not listed. Active and inactive are the calls of the source.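 Rule for the calls, unless noted: active = differentiation response of at least 50%, scaled between solvent and reference control, from cells with both markers; inactive = the rest.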

Tests used:
[1] = rapamycin-like changes in RPL19A-GFP expression – cell-based, S. cerevisiae, multiplex flow cytometry, primary screen (AID 1862; in the data active = percent of DMSO control GFP below about 86%;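 note: lower values mimic rapamycin by blocking the RPL19A rise seen in DMSO cells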); conditions: S. cerevisiae RPL19A-GFP strain, flow cytometry fluorescence, 3 h; at 10 µM; stronger effect = lower value
[2] = TOR pathway GLN3 branch reporter MEP2-GFP changes – S. cerevisiae, multiplex flow cytometry, primary screen (AID 1867;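 active = GFP response, as percent of the DMSO control, above the screen-wide mean plus 3 SD, about 139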;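 note: median GFP channel fluorescence of barcode-gated MEP2-GFP cells measured by flow cytometry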); conditions: S. cerevisiae MEP2-GFP strain, 3 h, at 10 µM, stronger effect = higher value, 100% means same as DMSO wells
[3] = TOR pathway RTG branch CIT2 reporter changes – S. cerevisiae, GFP fusion, multiplex flow cytometry, primary screen (AID 1870;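 active = percent response above a set limit, the screen-wide mean plus 3 SD, cut at about 130% in these data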;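 note: barcoded CIT2-GFP strain pooled with four other GFP strains with rapamycin as positive control; median GFP fluorescence per well over plate mean of DMSO wells so 100% = DMSO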); conditions: S. cerevisiae CIT2-GFP expression, 3 h, at 10 µM, stronger effect = higher value
[4] = TOR pathway LAP4-GFP level changes – S. cerevisiae, multiplex flow cytometry, primary screen (AID 1873;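 active = GFP signal, as percent of the solvent control, above the screen mean plus 3 SD, about 149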); conditions: S. cerevisiae LAP4-GFP expression, 3 h, at 10 µM, stronger effect = higher value
[5] = yeast AGP1-GFP level changes, GLN3 branch – cell-based, multiplex flow cytometry, S. cerevisiae, primary screen (AID 1887;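 active = GFP signal above the screen-wide mean plus 3 SD, that is over about 124.5% of the solvent control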;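 note: AGP1-GFP fusion strain of S. cerevisiae within a five-strain barcoded multiplex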); conditions: 3 h, at 10 µM, stronger effect = higher value
[6] = reduced mouse 2C T cell binding to pMHC/ICAM-1 vesicles – MLPCN validation set, flow cytometry, LFA-1/ICAM-1 modulator project, pilot screen (AID 2523;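 active = response below a set limit, under 55% cells CD8-positive and vesicle-bound, and CD8 cells' 90th-percentile brightness under 279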;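 for vesicle binding response: mean PE anti-B7-1 fluorescence of CD8+ cells relative to row control; 100% = QL9-loaded vesicles with DMSO vehicle in the same plate row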); conditions: 2C mouse CD8+ T cells, at 7 µM, stronger effect = lower value; double positive events: measured here: CD8+/vesicle+ event percentage
[7] = target: Integrin beta-1 (Homo sapiens) + Integrin alpha-4 (Homo sapiens) (UniProt P13612+P05556); test: alpha4beta1 integrin LIBS antibody binding reduction – U937 cells, HUTS-21 mAb, flow cytometry, validation set, VLA-4 allosteric modulator project, pilot screen (AID 2674;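 active = inhibition above 50%, about 3 SD of the validation set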;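 note: antibody binding induced by the VLA-4 ligand LDV present at three times its Kd; 0% = LDV ligand with antibody and no compound and 100% = antibody without LDV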); conditions: HUTS-21 LIBS mAb binding, at 6.7 µM, stronger effect = higher value, binding induced by LDV ligand
[8] = calorie-restriction mimetic ROS inhibitors, yeast – validation compound set, pilot screen (AID 2706;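 active = superoxide response below 65% of plate, a cut near 3 SD across the whole screen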;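 note: yeast exposed to compound for one week at 30 degrees C before staining; 100% = mean of all compound wells on the same plate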); conditions: S. cerevisiae aging, superoxide DHE fluorescence; at 10 µM; stronger effect = lower value
[9] = target: Beta-adrenergic receptor kinase 1 (Homo sapiens) (UniProt P25098); test: GRK2 binders displacing RNA aptamer, biochemical, validation, human GRK2, bead flow cytometry (AID 488806;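 active = aptamer binding inhibition above 30%, about 3 SD of noise from non-fluorescent compounds; inactive = inhibition at or below 30%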); conditions: bead-bound GRK2, FAM-aptamer displacement, at 10 µM, stronger effect = higher value
[10] = target: Beta-2 adrenergic receptor (Homo sapiens) (UniProt P07550); test: agonist-induced loss of surface beta2AR – cell-based, FAP fluorogen, flow cytometry, validation set, pilot screen (AID 504459;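 active = percent response above 42, roughly 3 SD of non-fluorescent test compounds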;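 note: agonist-driven loss of surface beta2AR via internalization measured by FAP dye flow cytometry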); conditions: Am2.2-beta2AR cells, at 10 µM, stronger effect = higher value
[11] = target: AP-2 complex subunit beta (Homo sapiens) (UniProt P63010); test: beta-arrestin/AP2 interaction blockers – biochemical, validation set, GST-AP2 beads, flow cytometry, pilot screen (AID 504541;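 active = inhibition above 54%, about 3 SD of non-fluorescent compounds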;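 note: AP2 carries R879A mutation and is captured from E. coli lysate; bead-bound FITC arrestin peptide fluorescence measuring arrestin peptide binding to AP2; 0% = DMSO wells and 100% = excess unlabeled arrestin peptide control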); conditions: FITC arrestin peptide, at 10 µM, stronger effect = higher value, AP2 beta2 appendage fragment, R879A mutant
[12] = cytosolic pH regulators acting via V-ATPase – S. cerevisiae, pHLuorin, HTS validation (AID 504600; in the data active = response above about 15%;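 note: plate controls were DMSO for no effect and reference compound for full effect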); conditions: V-ATPase proton transport, at 10 µM, stronger effect = higher value
[13] = tested on: anti-desmoglein-3 scFv antibody binding to human DSG3; test: blockers of pathogenic pemphigus antibody–desmoglein-3 binding – biochemical, validation compound set, bead-based, flow cytometry, pilot screen (AID 588368;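 active = binding below the plate cutoff, the plate median minus 3 SD, with a reading above zero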;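 note: signal is the median channel fluorescence of bead-bound GFP antibody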); conditions: Protein G beads, DSG3-Fc, scFv-GFP binding, at 10 µM, stronger effect = lower value
[14] = Nile Red efflux blockade in pump-expressing yeast – validation compound set, multiplex, phenotypic, pilot screen (AID 588506;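 active = efflux inhibition above 0.42, the validation set average plus 4 SD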;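 note: Nile Red retained in cells so higher fluorescence means more efflux inhibition; 0 = negative control wells and 1 = enniatin B 25 µM full block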); conditions: S. cerevisiae pump-expressing triplex, Nile Red efflux flow cytometry; at 10 µM; stronger effect = higher value; the pumps come from Candida albicans
[15] = target: ATP-binding cassette sub-family B member 6 (Homo sapiens) (UniProt Q9NP58); test: blockers of ABCB6-driven porphyrin uptake – K562-ABCB6 cells, flow cytometry, validation set, pilot screen (AID 588550;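 active = inhibition above the screen-wide mean plus 3 SD, about 51%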;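 note: 0% = DMSO wells and 100% = benzethonium chloride 70 µM positive control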); conditions: K562-ABCB6 porphyrin accumulation, 1 h, at 10 µM, stronger effect = higher value
[16] = AML differentiation inducers, ER-HoxA9 marrow cells – cell-based, GFP/MAC1 double positive, flow cytometry, validation set, primary screen (AID 588685); conditions: stronger effect = higher value, normalized: vehicle 0, fulvestrant 100;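 note: compound exposure lasts four days before antibody staining and flow analysis; 0% = DMSO wells and 100% = 5 µM fulvestrant positive control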

Sequence of AP-2 complex subunit beta (Homo sapiens) (P63010 whole entry, looked up, the tested form may be a part, one chain of several): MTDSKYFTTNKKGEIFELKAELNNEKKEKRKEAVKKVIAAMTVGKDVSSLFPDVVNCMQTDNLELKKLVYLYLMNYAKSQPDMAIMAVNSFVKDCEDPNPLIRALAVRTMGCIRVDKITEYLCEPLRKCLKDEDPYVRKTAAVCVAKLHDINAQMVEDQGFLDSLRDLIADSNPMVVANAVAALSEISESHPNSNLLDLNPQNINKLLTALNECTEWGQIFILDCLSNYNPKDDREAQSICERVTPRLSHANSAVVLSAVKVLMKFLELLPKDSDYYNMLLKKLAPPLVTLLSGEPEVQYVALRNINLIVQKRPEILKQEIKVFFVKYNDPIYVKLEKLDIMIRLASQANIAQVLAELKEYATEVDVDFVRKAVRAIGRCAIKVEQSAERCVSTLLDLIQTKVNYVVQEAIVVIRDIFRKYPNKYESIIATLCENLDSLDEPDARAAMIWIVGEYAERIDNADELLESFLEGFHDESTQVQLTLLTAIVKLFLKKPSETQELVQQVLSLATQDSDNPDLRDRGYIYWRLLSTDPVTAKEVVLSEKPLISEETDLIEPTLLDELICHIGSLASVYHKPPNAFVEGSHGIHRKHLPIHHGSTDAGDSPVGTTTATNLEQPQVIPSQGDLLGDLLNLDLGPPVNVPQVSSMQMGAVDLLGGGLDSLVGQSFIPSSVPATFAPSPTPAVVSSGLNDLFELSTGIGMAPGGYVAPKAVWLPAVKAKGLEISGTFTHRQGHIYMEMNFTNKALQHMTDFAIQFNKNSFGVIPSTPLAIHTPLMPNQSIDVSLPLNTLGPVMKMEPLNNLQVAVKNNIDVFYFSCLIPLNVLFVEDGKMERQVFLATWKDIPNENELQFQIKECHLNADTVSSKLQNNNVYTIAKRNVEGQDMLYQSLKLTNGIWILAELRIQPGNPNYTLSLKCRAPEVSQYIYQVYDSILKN
Sequence of Integrin beta-1 (Homo sapiens) + Integrin alpha-4 (Homo sapiens) (P05556 whole entry, looked up): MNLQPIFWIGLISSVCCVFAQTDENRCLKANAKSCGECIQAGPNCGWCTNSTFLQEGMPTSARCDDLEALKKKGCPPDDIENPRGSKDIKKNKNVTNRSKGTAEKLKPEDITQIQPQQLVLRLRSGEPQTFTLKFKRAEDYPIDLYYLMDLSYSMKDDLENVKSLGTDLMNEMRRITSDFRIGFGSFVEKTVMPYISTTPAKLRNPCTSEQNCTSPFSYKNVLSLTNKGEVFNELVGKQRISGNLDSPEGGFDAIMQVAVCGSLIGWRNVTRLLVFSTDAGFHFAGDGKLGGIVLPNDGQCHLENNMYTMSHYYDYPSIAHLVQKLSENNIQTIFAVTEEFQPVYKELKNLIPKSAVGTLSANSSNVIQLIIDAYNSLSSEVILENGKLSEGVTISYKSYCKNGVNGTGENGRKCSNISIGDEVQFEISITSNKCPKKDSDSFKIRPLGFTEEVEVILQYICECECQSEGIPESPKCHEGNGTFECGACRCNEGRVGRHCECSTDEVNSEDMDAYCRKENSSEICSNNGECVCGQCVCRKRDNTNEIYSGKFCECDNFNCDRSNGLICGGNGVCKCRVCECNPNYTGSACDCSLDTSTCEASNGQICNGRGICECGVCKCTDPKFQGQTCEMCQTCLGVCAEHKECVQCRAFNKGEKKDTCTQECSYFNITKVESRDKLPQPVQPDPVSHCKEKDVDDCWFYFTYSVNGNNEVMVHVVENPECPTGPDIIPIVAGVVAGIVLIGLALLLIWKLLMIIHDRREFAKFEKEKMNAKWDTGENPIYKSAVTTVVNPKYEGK
Sequence of Integrin beta-1 (Homo sapiens) + Integrin alpha-4 (Homo sapiens) (P13612 whole entry, looked up): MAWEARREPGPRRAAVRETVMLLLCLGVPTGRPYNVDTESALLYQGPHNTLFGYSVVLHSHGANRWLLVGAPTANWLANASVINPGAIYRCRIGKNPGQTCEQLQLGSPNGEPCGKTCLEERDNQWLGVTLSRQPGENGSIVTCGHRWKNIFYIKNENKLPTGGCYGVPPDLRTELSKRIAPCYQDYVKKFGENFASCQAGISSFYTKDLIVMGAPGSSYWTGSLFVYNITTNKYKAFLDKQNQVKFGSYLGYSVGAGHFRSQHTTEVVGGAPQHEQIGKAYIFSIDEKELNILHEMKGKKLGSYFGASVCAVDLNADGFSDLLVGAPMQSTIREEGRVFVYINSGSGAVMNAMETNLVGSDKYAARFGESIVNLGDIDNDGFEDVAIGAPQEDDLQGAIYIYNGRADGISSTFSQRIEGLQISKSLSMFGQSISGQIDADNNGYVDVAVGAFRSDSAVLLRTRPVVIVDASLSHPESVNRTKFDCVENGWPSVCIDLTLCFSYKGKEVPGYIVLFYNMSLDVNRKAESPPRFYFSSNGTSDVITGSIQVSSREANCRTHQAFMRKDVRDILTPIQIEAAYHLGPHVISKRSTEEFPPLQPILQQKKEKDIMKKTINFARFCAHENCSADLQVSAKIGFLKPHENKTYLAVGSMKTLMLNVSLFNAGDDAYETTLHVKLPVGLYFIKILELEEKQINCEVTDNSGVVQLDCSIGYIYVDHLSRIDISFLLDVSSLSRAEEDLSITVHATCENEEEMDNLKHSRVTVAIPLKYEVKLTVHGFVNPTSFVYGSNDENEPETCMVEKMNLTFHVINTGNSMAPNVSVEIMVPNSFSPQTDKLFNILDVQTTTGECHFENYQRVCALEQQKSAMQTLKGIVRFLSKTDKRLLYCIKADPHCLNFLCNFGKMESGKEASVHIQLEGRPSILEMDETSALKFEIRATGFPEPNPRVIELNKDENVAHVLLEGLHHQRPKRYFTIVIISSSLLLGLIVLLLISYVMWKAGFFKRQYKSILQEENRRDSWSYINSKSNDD
Sequence of Beta-2 adrenergic receptor (Homo sapiens) (P07550 whole entry, looked up): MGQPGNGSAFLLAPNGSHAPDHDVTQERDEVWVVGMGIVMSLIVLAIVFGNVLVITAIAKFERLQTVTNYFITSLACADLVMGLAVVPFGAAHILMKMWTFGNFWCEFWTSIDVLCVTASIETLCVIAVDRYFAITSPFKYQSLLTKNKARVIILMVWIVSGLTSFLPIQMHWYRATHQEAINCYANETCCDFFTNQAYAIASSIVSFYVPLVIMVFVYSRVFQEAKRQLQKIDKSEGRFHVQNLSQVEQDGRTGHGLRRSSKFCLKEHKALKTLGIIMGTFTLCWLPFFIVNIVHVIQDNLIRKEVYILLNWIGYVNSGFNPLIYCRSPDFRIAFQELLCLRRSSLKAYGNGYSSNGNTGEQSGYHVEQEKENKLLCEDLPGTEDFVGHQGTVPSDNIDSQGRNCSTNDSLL
Sequence of Beta-adrenergic receptor kinase 1 (Homo sapiens) (P25098 whole entry, looked up): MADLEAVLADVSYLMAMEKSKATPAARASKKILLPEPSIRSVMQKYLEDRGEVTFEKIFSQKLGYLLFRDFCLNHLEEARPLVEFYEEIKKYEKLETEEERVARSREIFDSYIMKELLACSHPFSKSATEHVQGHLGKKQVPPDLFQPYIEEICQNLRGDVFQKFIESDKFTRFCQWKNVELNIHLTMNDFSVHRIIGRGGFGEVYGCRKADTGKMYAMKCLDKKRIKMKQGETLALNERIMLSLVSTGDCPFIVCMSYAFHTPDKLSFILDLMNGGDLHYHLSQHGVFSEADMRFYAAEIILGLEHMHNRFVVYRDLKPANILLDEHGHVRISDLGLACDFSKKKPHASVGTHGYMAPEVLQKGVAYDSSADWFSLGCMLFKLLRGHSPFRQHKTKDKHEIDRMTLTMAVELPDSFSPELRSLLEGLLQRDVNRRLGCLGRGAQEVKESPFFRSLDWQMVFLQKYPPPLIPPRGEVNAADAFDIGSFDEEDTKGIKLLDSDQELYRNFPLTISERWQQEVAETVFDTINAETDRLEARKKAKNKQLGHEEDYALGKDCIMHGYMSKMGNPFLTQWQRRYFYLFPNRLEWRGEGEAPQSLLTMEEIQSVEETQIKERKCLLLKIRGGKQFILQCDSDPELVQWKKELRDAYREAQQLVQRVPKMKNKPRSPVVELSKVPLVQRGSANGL
Sequence of ATP-binding cassette sub-family B member 6 (Homo sapiens) (Q9NP58 whole entry, looked up): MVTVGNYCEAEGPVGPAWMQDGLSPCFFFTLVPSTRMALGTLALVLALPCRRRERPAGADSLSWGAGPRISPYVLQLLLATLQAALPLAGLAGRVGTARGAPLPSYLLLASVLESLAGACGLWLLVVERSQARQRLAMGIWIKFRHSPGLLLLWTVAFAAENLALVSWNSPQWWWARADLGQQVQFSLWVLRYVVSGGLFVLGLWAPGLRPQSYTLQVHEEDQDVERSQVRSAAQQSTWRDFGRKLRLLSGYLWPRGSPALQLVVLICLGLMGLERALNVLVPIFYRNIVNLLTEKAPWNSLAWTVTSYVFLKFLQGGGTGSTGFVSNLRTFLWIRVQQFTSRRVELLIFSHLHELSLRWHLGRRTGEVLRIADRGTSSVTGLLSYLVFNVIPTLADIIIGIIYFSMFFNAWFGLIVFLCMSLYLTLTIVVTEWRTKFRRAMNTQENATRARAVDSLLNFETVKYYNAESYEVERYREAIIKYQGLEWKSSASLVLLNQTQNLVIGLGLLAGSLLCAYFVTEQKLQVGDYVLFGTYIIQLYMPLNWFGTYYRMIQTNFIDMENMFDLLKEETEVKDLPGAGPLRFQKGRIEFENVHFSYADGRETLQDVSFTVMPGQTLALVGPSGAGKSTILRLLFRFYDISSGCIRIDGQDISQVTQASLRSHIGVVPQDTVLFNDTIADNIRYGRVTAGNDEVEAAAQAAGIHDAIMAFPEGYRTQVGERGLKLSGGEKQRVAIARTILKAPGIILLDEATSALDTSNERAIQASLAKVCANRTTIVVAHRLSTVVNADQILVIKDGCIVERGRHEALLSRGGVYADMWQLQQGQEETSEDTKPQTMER

SMILES	percent of DMSO control GFP [1]	GFP response vs DMSO [2]	percent response of DMSO control [3]	GFP response vs DMSO [4]	GFP response, % of DMSO [5]	double positive events [6] [%]	vesicle binding response [6]	inhibition [7]	superoxide response (% of plate) [8]	aptamer binding inhibition [9]	response [10]	inhibition [11]	response [12]	binding (% of control) [13]	efflux inhibition (fraction of control) [14]	inhibition [15]	differentiation response [16]
Cc1ccsc1/C=C/C1=NCCCN1C	106% (inactive)	104% (inactive)	112% (inactive)	103% (inactive)	118% (inactive)	67.3	168% (inactive)	-34.6% (inactive)	104% (inactive)	1% (inactive)	3.43% (inactive)	-5.94% (inactive)	1.52% (inactive)	104% (inactive)	-0.135 (inactive)	1% (inactive)	-3.11% (inactive)
CN1C2CCC1CC(OC(c1ccccc1)c1ccccc1)C2 (centres undefined)	101% (inactive)	96.2% (inactive)	108% (inactive)	99.9% (inactive)	98% (inactive)	64.3	247% (inactive)	19.3% (inactive)	93% (inactive)	-8% (inactive)	8.88% (inactive)	-19% (inactive)	1.18% (inactive)	98.4% (inactive)	-0.1 (inactive)	-11% (inactive)	26.6% (inactive)
COc1ccc(C2NC(=O)c3ccccc3O2)c(OC)c1OC (centres undefined)	105% (inactive)	104% (inactive)	111% (inactive)	101% (inactive)	104% (inactive)	61.2	200% (inactive)	-7.72% (inactive)	89.7% (inactive)	5% (inactive)	-12.7% (inactive)	-2.37% (inactive)	1.87% (inactive)	95.5% (inactive)	0.11 (inactive)	0% (inactive)	-1.71% (inactive)
O=C(NC1CCCCC1)c1cc2nc(-c3ccco3)cc(C(F)(F)F)n2n1	89.5% (inactive)	106% (inactive)	102% (inactive)	78.7% (inactive)	88.2% (inactive)	43.2	158% (inactive)	-1.3% (inactive)	111% (inactive)	0% (inactive)	-19.4% (inactive)	1.72% (inactive)	8.07% (inactive)	107% (inactive)	0.09 (inactive)	9% (inactive)	20.5% (inactive)
CC(C)Oc1ccc2c(=O)c(-c3ccccc3)coc2c1	86.5% (inactive)	101% (inactive)	106% (inactive)	83.1% (inactive)	94% (inactive)	66.7	209% (inactive)	-7.12% (inactive)	94.6% (inactive)	0% (inactive)	1.13% (inactive)	2.38% (inactive)	1.01% (inactive)	101% (inactive)	-0.53 (inactive)	13% (inactive)	-5.73% (inactive)
CCc1cc(-c2[nH]ncc2-c2ccc3c(c2)OCO3)c(O)cc1O	99.8% (inactive)	102% (inactive)	105% (inactive)	95.1% (inactive)	99.5% (inactive)	58.3	13.8% (inactive)	9.71% (inactive)	92.1% (inactive)	3% (inactive)	4.41% (inactive)	-19.7% (inactive)	0.5% (inactive)	107% (inactive)	-0.34 (inactive)	4% (inactive)	-3.4% (inactive)
CN1CCN(CC/C=C2/c3ccccc3Sc3ccc(S(=O)(=O)N(C)C)cc32)CC1	102% (inactive)	109% (inactive)	94.5% (inactive)	109% (inactive)	94.8% (inactive)	68.4	202% (inactive)	23% (inactive)	86% (inactive)	4% (inactive)	-1.99% (inactive)	-4.59% (inactive)	11% (inactive)	84.3% (inactive)	0.02 (inactive)	28% (inactive)	-13.3% (inactive)
